Source: PubChem BioAssay (several laboratories)
This is a sample that favours compounds with a hit; in the whole collection about 4.4% have one here.
tim23-1 inh: growth inhibitors of tim23-1 mutant yeast; inhibition, % at 20 µM; hit rate 1.3% among 330,000; S. cerevisiae tim23-1 growth, BacTiter-Glo luminescence, 24 h;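 active = growth inhibition of the mutant yeast at or above 50%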;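 note: temperature-sensitive mutant grown at 25 °C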
SKKanGAS inh: inhibitors of SKKanGAS S. pyogenes growth in kanamycin (SK-promoter or general growth effect). BacTiter-Glo, 6 h. inhibition, % at 7.5 µM. hit rate 1.3% among 300,000. AID 1662;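 active = mean replicate score, as percent of positive control median, at least 50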;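 note: strain carries kanamycin resistance gene driven by streptokinase promoter and grows in 40 µg/ml kanamycin; loss of luminescence reflects streptokinase promoter inhibition or plain growth inhibition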
tim10-1 inh: tim10-1 yeast growth inhibition; S. cerevisiae tim10-1 ts strain growth, BacTiter-Glo, 24 h; inhibition, % at 20 µM; hit rate 2.2% among 330,000; AID 463190;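 active = inhibition of at least 40%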;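 note: mutant grown at 25 °C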
PfHsp90 set2: inhibits growth of yeast expressing Plasmodium falciparum Hsp90 | AID 504621 | inhibition, % at 9.4 µM | S. cerevisiae expressing PfHsp90, BacTiter-Glo ATP, 48 h; yeast lacking PDR1 and PDR3 efflux regulators | hit rate 0.32% among 310,000;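 active = every replicate shows inhibition above about 80%, whatever the replicate mean, limit read from the data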
TIM10 inh: inhibits growth of TIM10 yeast strain. S. cerevisiae TIM10 strain growth, BacTiter-Glo luminescence, 24 h. inhibition, % at 10 µM. hit rate 1.4% among 330,000;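 active = inhibition of 40% or more at the single tested concentration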;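 note: wild-type TIM10 isogenic control strain grown at permissive 25 °C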
TIM10 conf: TIM10 yeast growth inhibition, confirmed. shares compounds with TIM10 inh. S. cerevisiae tim10 strain growth, BacTiter-Glo luminescence, 24 h. inhibition, % at 10 µM. hit rate 63% among 4,600. AID 463215;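 active = inhibition of yeast growth at or above a set limit in either of two replicates at 10 µM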; note: this counterscreen used the strain with wild-type TIM10
Of the large screens only hits and unclear results are named; the others gave an inactive call (follow-up assays come after a bar, where shown).

CCN1C(=O)N/C(=C/c2cc(C)n(Cc3ccccc3)c2C)C1=O	TIM10 inh 95 | TIM10 conf inactive
Cc1cccc(NC(=O)c2ccc3ccccc3n2)c1C	TIM10 inh 44.9 | TIM10 conf 31.9
Clc1ccc2[nH]cc(-c3nnnn3-c3ccccc3)c2c1	TIM10 inh 42 (no result: PfHsp90 set2) | TIM10 conf inactive
COc1cc(C(=O)NCCNC(=O)C2CCCNC2=O)cc(OC)c1OC (stereo unspecified)	TIM10 inh 40 | TIM10 conf inactive
N#CC1(NC(=O)CSc2nnc3n2CCCCC3)CCCCC1	TIM10 inh 81 (no result: SKKanGAS inh) | TIM10 conf inactive
CNc1nc2ccccc2n1/N=C/c1cccc(OC)c1OC	TIM10 inh 47.7 (no result: PfHsp90 set2) | TIM10 conf inactive
Cc1ccc(S(=O)(=O)n2nc(OC(=O)c3ccccc3F)cc2N)cc1	TIM10 inh 46 | TIM10 conf 48
O=C1C=C(Nc2ccc(Cl)cc2)CC(c2ccc(Cl)cc2)C1 (stereo unspecified)	TIM10 inh 42 (no result: PfHsp90 set2) | TIM10 conf inactive
Cc1cc(N/N=C/c2ccc(F)cc2)nc(-n2nc(C)cc2C)n1	none (no result: PfHsp90 set2)
O=C(Nc1cccc(F)c1)c1cc(S(=O)(=O)NCCC2=CCCCC2)ccc1F	TIM10 inh 42 | TIM10 conf inactive
Nc1ccc(-c2nc3ccc(-c4nc5ccccc5o4)cc3[nH]2)cc1	TIM10 inh 55 | TIM10 conf inactive
COc1cnc(-c2ccccn2)nc1N(C)C	none
Cc1ccc2[nH]c(C)c(/C=N/Nc3nc4ccccc4s3)c2c1	PfHsp90 set2 105.8, TIM10 inh 41.9 | TIM10 conf 59.2
CN(CC(=O)Nc1ccc(Cl)c(C(F)(F)F)c1)C(=O)c1cccc(N2C(=O)CCC2=O)c1	none (no result: SKKanGAS inh)
Cc1ccc(-c2cc(N)n3nc(-c4ccc(C)cc4)cc3n2)cc1	none (no result: PfHsp90 set2)
COc1ccc(S(=O)(=O)n2nc(OC(=O)c3ccc(C)cc3)cc2N)cc1	TIM10 inh 53 | TIM10 conf 35
COc1ccccc1NC(=S)N1CCN(c2ncccn2)CC1	TIM10 inh 95 | TIM10 conf inactive
COc1ccc(-c2nc3ccccc3s2)cc1O	TIM10 inh 47 | TIM10 conf inactive
Oc1ccc(Cl)cc1CNCc1cccc2ccccc12	none (no result: SKKanGAS inh)
Cn1c(SCC(=O)N(Cc2ccccc2)C(C)(C)C)nc2ccccc21	TIM10 inh 40.4 | TIM10 conf inactive
COc1ccc(NC(=O)CC2Sc3ncnn3C2=O)cc1 (stereo unspecified)	none
COc1ccc(/C(N)=N/OC(=O)c2cccc([N+](=O)[O-])c2C)cc1OC	none
Cc1ccccc1Cn1nnc2c1C(=O)c1ccccc1C2=O	none
COc1ccc(C(=O)N/C(=C/c2ccc(Cl)cc2)C(=O)NCc2ccncc2)cc1	TIM10 inh 96 | TIM10 conf inactive
Cc1cccc(C(=O)Nc2cccc(C(=O)N3CCOCC3)c2)c1	none
CC(=O)c1c(C)n(CCc2ccc(Cl)cc2)c2ccc(O)cc12	none
COc1ccc(-n2cc(-c3ccccc3)c3c(=O)[nH]cnc32)cc1	TIM10 inh 50.8 | TIM10 conf 45.5
CCCC(=O)Nc1ccc2oc(-c3ccc(OC)c(Br)c3)nc2c1	none
COc1cnc(-c2ccccn2)nc1Oc1cccc(Cl)c1	TIM10 inh 46 | TIM10 conf 49
CCc1cccc(C)c1NC(=O)COC(=O)CSCc1ccccc1	none (no result: SKKanGAS inh)
CCn1c(C)cc(/C=C2/SC(=S)NC2=O)c1C	TIM10 inh 44.4 | TIM10 conf inactive
O=c1c(-c2nnc(SCc3ccc(Cl)c(Cl)c3)o2)cccn1Cc1ccccc1	TIM10 inh 43 | TIM10 conf 30
CCOC(OCC)c1cc2ccccc2cn1	none (no result: SKKanGAS inh)
CC(=O)c1ccccc1C(=O)N1CCC(n2nccc2NC(=O)C2CC2)CC1	none
Cc1nc2ccc(-c3nc4ccccc4o3)cc2[nH]1	TIM10 inh 47 | TIM10 conf 34
CCn1ccnc1CN(C)Cc1cn(-c2ccc(C)cc2)nc1-c1ccc(F)cc1	none
C#CCOCCOCCOCCNc1nc(N2CCN(C(=O)[C@H](C(C)C)n3cc(CCO)nn3)CC2)nc(N2CCN(C(=O)[C@H]([C@@H](C)CC)n3cc(CCC(=O)O)nn3)CC2)n1	none (no result: tim23-1 inh, SKKanGAS inh, tim10-1 inh, TIM10 inh)
CCCN1CCc2c(sc3nc(SCC)n(-c4ccc(OC)cc4)c(=O)c23)C1	none
COc1cc(/C=C/C(=O)OCC(=O)Nc2cc(S(=O)(=O)N3CCCC3)ccc2Cl)cc(OC)c1OC	none (no result: SKKanGAS inh, PfHsp90 set2)
CC1CCN(c2ccccc2NC(=S)NC(=O)c2ccco2)CC1	TIM10 inh 42.6 | TIM10 conf 39.9
COc1ccccc1-c1coc2cc(O)cc(O)c2c1=O	TIM10 inh 42 | TIM10 conf inactive
COc1ccccc1/C=C/C(=O)NC(=S)NCC1CCCO1 (stereo unspecified)	TIM10 inh 42 | TIM10 conf 35
Cc1cnc(C(=O)OCc2nc3ccsc3c(=O)[nH]2)cn1	none (no result: SKKanGAS inh)
CC1(C)[C@@H](O)CC[C@]2(C)[C@H]3C(=O)C=C4[C@@H]5C[C@@](C)(C(=O)O)CC[C@]5(C)CC[C@@]4(C)[C@]3(C)CC[C@@H]12	none
CCC(=O)Nc1ccc2c(c1)C(=O)N(C)C2=O	none
CCN(CC)CCN(C(=O)c1ccc2c(c1)CCCC2)c1nc2c(C)cccc2s1	TIM10 inh 40 | TIM10 conf inactive
Cc1ccc(S(=O)(=O)NCCSc2nnnn2-c2cc(C)ccc2C)cc1	TIM10 inh 45 | TIM10 conf inactive
COCCn1c(SCC(=O)Nc2ccc(C(N)=O)cc2)nc2c([nH]c3ccccc32)c1=O	none
COc1cc(/C=C/c2ccc3cccc(OC)c3n2)c(OC(C)=O)c([N+](=O)[O-])c1	none
COc1ccc(SC[C@H](Cc2ccccc2)N2CC[C@@H](NC(=O)OCc3ccccc3)CCC2=O)cc1	none (no result: SKKanGAS inh)
COc1ccc(N2CC(C(=O)Nc3ccc([N+](=O)[O-])cc3Br)CC2=O)cc1 (stereo unspecified)	none
CCCCOP(=O)(OCCCC)C1(C)CC(=O)CC(C)(C)C1 (stereo unspecified)	none (no result: tim23-1 inh, SKKanGAS inh, tim10-1 inh, TIM10 inh)
CCN(CC)CCCNC(=O)c1ccc(S(=O)(=O)Nc2ccc(C)c(C)c2)cc1	none (no result: SKKanGAS inh)
Clc1c(-c2ccccc2)nc2ccccn12	TIM10 inh 97 | TIM10 conf inactive
O=C(NCCCn1ccnc1)Nc1ccc2c(c1)OCO2	none
O=C(NC(=O)c1cc([N+](=O)[O-])ccc1Cl)C1=C(N2CCCC2)COC1=O	none (no result: SKKanGAS inh)
CCCOc1cc(C)nc(-c2ccccc2O)n1	none
COc1ccc(NC(=O)CSc2nc3ccccc3c(=O)n2CCCC(=O)NCC2CCCO2)c(OC)c1 (stereo unspecified)	none
COC(=O)c1c(NC(=O)c2nc3ccccc3s2)sc2c1CC(C)(C)NC2(C)C	TIM10 inh 55 | TIM10 conf 36
COc1ccc(S(=O)(=O)n2nc(OC(=O)c3ccccc3Br)cc2N)cc1	TIM10 inh 50 | TIM10 conf inactive
COc1ccc(-c2nc(C#N)c(NCCc3ccccc3)o2)cc1OC	TIM10 inh 46 | TIM10 conf 41
CCn1c(CNc2ccc(Cl)cc2)nnc1SCC(=O)OC1CCCCC1	TIM10 inh 45.2 | TIM10 conf inactive
COCCCNC(=O)/C(C#N)=C/c1cccc(NC(=O)c2ccccc2Cl)c1	TIM10 inh 45.1 | TIM10 conf 45.5
